Sampled rows, rich in hits. Any-hit rate of the full collection: about 21%.
DT40 TDP1 CPT = growth inhibition of DT40 Tdp1-/-;hTDP1 cells with camptothecin (screen for TDP1 inhibitors). Potency, µM (doses to about 46.2 µM), inactives show top-dose activity change, negative = growth inhibition, most hits filed as inhibitors. chicken DT40 Tdp1-/-;hTDP1 cells + 20 nM CPT, ATP luminescence, 48 h. 420,000 tested, 12% active; also: potency is read from the fitted curve at half-maximal effect; nearly all actives have a fitted effect of over 55% in size
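Chicken DT40 Tdp1-/- cells complemented with human TDP1, 400 cells/well, exposed to compounds plus 20 nM camptothecin for at least 48 h at 37 C; viability read as ATP content by CellTiter-Glo luminescence.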
RORgamma inh = ROR gamma (mouse) transcription inhibition; Potency, µM (top dose mostly 53.6 µM), for the others: top-dose activity change, negative = inhibition, actives largely listed as inhibitors; 310,000 tested, 5.4% active; P51450; AID 2551; Drosophila S2 Gal4-RORgamma UAS-luciferase reporter, 20 h; also: potency is read from the fitted curve at half-maximal effect; nearly all actives have a fitted effect of over 60% in size
Target sequence (P51450 whole entry, looked up, the tested form may be a part): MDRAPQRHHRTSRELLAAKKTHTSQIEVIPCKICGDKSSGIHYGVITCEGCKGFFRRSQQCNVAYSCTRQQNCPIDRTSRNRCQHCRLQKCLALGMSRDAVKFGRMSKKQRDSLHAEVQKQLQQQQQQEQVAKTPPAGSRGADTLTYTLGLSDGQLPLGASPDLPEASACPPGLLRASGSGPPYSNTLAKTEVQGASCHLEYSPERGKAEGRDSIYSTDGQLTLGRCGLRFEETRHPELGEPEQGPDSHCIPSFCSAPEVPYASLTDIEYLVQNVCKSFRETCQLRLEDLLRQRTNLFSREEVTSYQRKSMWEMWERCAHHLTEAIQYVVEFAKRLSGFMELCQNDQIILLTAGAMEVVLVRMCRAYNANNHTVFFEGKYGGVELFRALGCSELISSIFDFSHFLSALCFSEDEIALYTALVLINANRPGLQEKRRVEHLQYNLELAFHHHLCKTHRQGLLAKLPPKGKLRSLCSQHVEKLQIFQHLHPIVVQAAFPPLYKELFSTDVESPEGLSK
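Stable Schneider cell line, Gal4 DNA-binding domain fused to ROR gamma, UAS-luciferase. Cmpd 1 hr RT → CuSO4 700 uM final → 20 hr RT → luciferase reagent 10 min → luminescence.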
Gal4-VP16 FLuc = Gal4-VP16 reporter inhibition counter-screen; Potency, µM (series often up to 53.6 µM), without a hit: at the highest dose activity, negative = inhibition, hits mostly inhibitors; Drosophila S2 Gal4-VP16 UAS-luciferase, luminescence, 20 h; 310,000 tested, 3.5% active; AID 2546;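 also: Gal4-VP16 expression switched on by copper sulfate through the metallothionein promoter; potency is read from the fitted curve at half-maximal effect; nearly all actives have a fitted effect of over 50% in size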
ELG1 DNA repair = blocks ELG1-dependent DNA repair in HEK293T cells; 330,000 tested, 2.3% active; Potency, µM (doses to about 46.1 µM), inactives show at the top dose activity change, negative = inhibition, actives largely listed as inhibitors; HEK293T ELG1-luciferase reporter, luminescence, 16 h; DNA damage induced by 5-fluorouridine; also: potency is read from the fitted curve at half-maximal effect; nearly all actives have a fitted effect of over 55% in size
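5-Fluorouridine DNA damage + compound/DMSO, 2,000 cells/well, 16 h, 37 °C/5% CO2. ONE-Glo, 30 min RT, luminescence. Readout = decrease in reporter signal.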
TDP1 cell noCPT = qHTS for Inhibitors of human tyrosyl-DNA phosphodiesterase 1 (TDP1): qHTS in cells in absence of CPT | DT40 Tdp1-/- hTDP1 cells, no CPT, ATP luminescence, 48 h | AID 686978, 2013 | Potency, µM (series often up to 46.2 µM), without a hit: top-dose activity change, negative = growth inhibition, most hits filed as inhibitors | 420,000 tested, 15% active; also: potency is read from the fitted curve at half-maximal effect; nearly all actives have a fitted effect of over 55% in size
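Compound effects on proliferation are scored in DT40 Tdp1-/-;hTDP1 cells in the absence of CPT. ATP levels (CellTiter-Glo luminescence) are recorded after a ≥48 hr, 37 °C incubation.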
IL-1B inflam inh = blocks inflammasome-driven IL-1 beta release; THP-1 LPS/ATP IL-1B secretion, AlphaLISA, 16 h; stronger effect = lower value; activity change, % at 57.5 µM; 360,000 tested, 4.7% active; in the data active = activity change below about -50%; inconclusive = mostly about -30% to -49%
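Secreted IL-1B measured by AlphaLISA bead assay after 16 h compound exposure of THP-1 cells; compounds (final up to 57.5 uM) added 1 h before LPS (250 ng/mL) and ATP (1.25 mM) stimulation; lower signal means less secretion.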
* = called active by the depositor; ? = inconclusive; / = not tested or not shown; [ ] = remark or other dose. Unless noted, calls follow the shape of the dose curve; as a rule, active = well fitted curve in the direction sought with a large enough effect; inconclusive = small, poorly fitted or top-dose-only effect, or another doubt; inactive = no such curve, though single readings can be large; an effect the other way counts as inactive or inconclusive. % is scaled to controls: 0 for no effect and ±100 for the full control effect.

SMILES	DT40 TDP1 CPT	RORgamma inh	Gal4-VP16 FLuc	ELG1 DNA repair	TDP1 cell noCPT	IL-1B inflam inh
NC(=S)N/N=C/c1ccc(/C=N/NC(N)=S)cc1	?	-15.6%	-6.0%	12.3%	0.4%	35.0
COc1ccc(N(Cc2cc3cccc(C)c3[nH]c2=O)S(=O)(=O)c2ccc(Cl)cc2)cc1	?	-2.8%	-2.2%	-3.9%	23.1µM*	4.3
Cc1ccc(CN2CCN(CC(=O)N/N=C/c3ccccc3F)CC2)cc1	-1.1%	29.3%	25.3%	?	1.4%	?
CCc1nn(CC(=O)NCCc2ccc(OC)cc2OC)c(=O)c2cc3occc3n12	?	26.4%	0.9%	-8.6%	12.0%	-25.0
Cn1nc(C(=O)N2CCN(c3ccc(Cl)cc3)CC2)c2c1-c1ccccc1S(=O)(=O)C2	16.4µM*	21.7%	-19.1%	?	?	-57.8*
Cc1ccc(O)c(N=Nc2ccc(S(=O)(=O)N3CCOCC3)cc2)c1	2.4%	25.2%	-6.4%	28.4%	-15.8%	-5.1
CNC(=O)C[C@H]1C(=O)N(c2ccc(Br)cc2)C[C@@H]1C	-8.2%	/	/	/	-17.9%	2.2
COc1ccc(Cl)cc1NC(=O)Cn1cnc2sc(C)c(S(=O)(=O)N3CCN(c4ccccc4OC)CC3)c2c1=O	7.31µM*	/	/	/	7.31µM*	/
COc1ccc(NC(=O)/C=C/c2ccc(OC(F)F)cc2)cn1	-24.6%	-8.5%	-6.8%	?	?	-53.9*
Cn1c(NCC(O)CO)nc2c1c(=O)n(Cc1ccc(Cl)c(Cl)c1)c(=O)n2C (stereo not drawn)	?	34.9%	-7.1%	-12.7%	?	-6.5
CCOC(=O)N1CCC(N(CCCOC)C(=O)Nc2ccc(CC)cc2)CC1	18.4µM*	?	3.6%	-6.4%	13µM*	7.1
O=C(/C=C/c1ccc(Cl)cc1Cl)NC(=S)Nc1ccccn1	-26.1%	2.82µM*	5.01µM*	?	?	-22.4
CN(CCc1ccccc1)C(=O)c1cccc(NC(=O)Cc2cccc(NC(=O)C3CCN(C(=O)C4CCC4)CC3)c2)c1	?	/	/	/	14.6µM*	1.0
COC(=O)c1c(N)n(-c2ccc(OC)c(OC)c2)c2nc3ccccc3nc12	5.8µM*	/	/	/	9.2µM*	/
CC(=O)c1ccccc1N(C(=O)c1ccco1)C(C(=O)NC1CCCC1)c1ccc(N2CCOCC2)cc1 (stereo not drawn)	-13.2%	13.7%	3.1%	-1.6%	-13.4%	8.3
CCCCNC(=O)C[C@@H]1C[C@@]2(C(=O)OCC)CCC=C2N(Cc2ccc3c(c2)OCO3)C1=O	?	/	/	/	?	2.4
COc1cccc(/C=C/c2ccnc3ccccc23)c1OC	?	/	/	/	11.2µM*	/
CCOc1cc(/C=C/C(=O)c2ccc3c(c2)OCCO3)ccc1OCC(=O)N(C)C	-95.2%	?	5.0%	?	23.1µM*	-104.0*
COc1cccc2nccc(/C=C/c3ccc(N(C)C)cc3)c12	31.6µM*	/	/	/	12.6µM*	/
COc1ccccc1/C=C/c1cncc(/C=C/c2ccccc2OC)c1	?	/	/	/	12.6µM*	/
CC(C)C[C@@H](CN1CCCC1CN1C(=S)NC[C@@H]1Cc1ccc(O)cc1)N1C[C@H](Cc2ccccc2)N(CC2CCCCCC2)C1=S (stereo partly drawn)	?	/	/	/	23.1µM*	0.5
Cn1ccnc1SCC(=O)c1c[nH]c2ccccc12	-20.6%	12.8%	-9.2%	?	-14.6%	12.4
COc1cc(C(=O)NCCCCc2ccccc2)cc(OC)c1OC	?	7.3%	-9.5%	-10.1%	5.8µM*	-2.4
CC(=O)c1ccc(NC(=O)C(C)n2c3ccccc3c3nc(=O)cc(C)n32)cc1 (stereo not drawn)	2.4%	15.8%	-6.9%	?	2.6%	-28.3
O=c1cc(-c2ccccc2)[nH]c2ccc(Cl)cc12	/	-2.1%[96.6 µM]	18.3%[96.6 µM]	/	/	/
